Screening results (PubChem BioAssay)
TDP1 cell CPT: growth inhibition of DT40 Tdp1-/-;hTDP1 cells with camptothecin (screen for TDP1 inhibitors); chicken DT40 Tdp1-/-;hTDP1 cells + 20 nM CPT, ATP luminescence, 48 h; Potency, µM (top dose mostly 46.2 µM), for inactives: top-dose activity change, negative = growth inhibition, most hits filed as inhibitors; 420,000 compounds, 12% hits; also: nearly all actives have a fitted effect of over 55% in size
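Chicken DT40 Tdp1-/- cells stably complemented with human TDP1 were seeded at 400 cells/well in medium containing 20 nM camptothecin, exposed to pin-transferred compounds, and grown at 37 °C for at least 48 hr. Viability was read as ATP luminescence.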
TDP1 block: TDP1 (human) enzyme inhibition. recombinant TDP1, AlphaScreen DNA substrate cleavage. Potency, µM (doses to about 130 µM), inactives show at the highest dose activity change, negative = inhibition, actives largely listed as inhibitors. 350,000 compounds, 0.28% hits. AID 485290; also: nearly all actives have a fitted effect of over 40% in size
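Tdp1 1 nM final; 15 min RT w/ cpd; substrate 15 nM, 5 min; beads 10 ug/ml, 10 min; AlphaScreen read. Neg ctrl: no enzyme.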
RORgamma inh: blocks mouse ROR gamma transcriptional activity; P51450; Drosophila S2 Gal4-RORgamma UAS-luciferase reporter, 20 h; Potency, µM (highest dose often 53.6 µM), for inactives: top-dose activity change, negative = inhibition, usual class: inhibitors; 310,000 compounds, 5.4% hits; also: nearly all actives have a fitted effect of over 60% in size
Target sequence (P51450 whole entry, looked up, the tested form may be a part): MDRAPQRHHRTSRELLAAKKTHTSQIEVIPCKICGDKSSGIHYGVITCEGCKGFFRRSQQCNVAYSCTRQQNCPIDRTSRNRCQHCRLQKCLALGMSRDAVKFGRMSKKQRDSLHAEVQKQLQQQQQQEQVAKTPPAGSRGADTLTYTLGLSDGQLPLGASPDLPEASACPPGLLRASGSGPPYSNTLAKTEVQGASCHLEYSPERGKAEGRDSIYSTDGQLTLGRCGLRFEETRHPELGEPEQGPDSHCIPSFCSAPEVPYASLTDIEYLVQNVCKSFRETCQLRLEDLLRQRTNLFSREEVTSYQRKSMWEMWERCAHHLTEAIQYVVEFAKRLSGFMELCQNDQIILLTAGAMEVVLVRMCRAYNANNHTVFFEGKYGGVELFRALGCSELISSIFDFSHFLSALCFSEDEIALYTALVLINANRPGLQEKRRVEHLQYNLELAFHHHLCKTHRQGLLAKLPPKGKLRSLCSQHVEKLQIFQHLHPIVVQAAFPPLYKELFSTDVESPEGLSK
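A Gal4/UAS one-hybrid system in insect cells: metallothionein-promoter Gal4–ROR gamma fusion plus Photinus luciferase reporter. Copper sulfate 700 uM final, 20 hr ambient incubation, luminescent detection after 10 min with reagent.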
TDP1 cell noCPT: qHTS for Inhibitors of human tyrosyl-DNA phosphodiesterase 1 (TDP1): qHTS in cells in absence of CPT | DT40 Tdp1-/- hTDP1 cells, no CPT, ATP luminescence, 48 h | Potency, µM (top dose mostly 46.2 µM), inactives show at the highest dose activity change, negative = growth inhibition, actives largely listed as inhibitors | 420,000 compounds, 15% hits | AID 686978, 2013; also: nearly all actives have a fitted effect of over 55% in size
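Chicken DT40 Tdp1-/- cells stably complemented with human TDP1 were seeded at 400 cells/well with DMSO in place of 20 nM camptothecin. After compound pinning, cells grew at least 48 hr at 37 °C; viability read by CellTiter-Glo luminescence.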
VP16 counter: inhibits Gal4-VP16 luciferase reporter, ROR gamma counter-screen; Drosophila S2 Gal4-VP16 UAS-luciferase, luminescence, 20 h; Potency, µM (top dose mostly 53.6 µM), for inactives: at the top dose activity, negative = inhibition, usual class: inhibitors; 310,000 compounds, 3.5% hits;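 also: Gal4-VP16 expression switched on by copper sulfate through the metallothionein promoter; nearly all actives have a fitted effect of over 50% in size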
Starred values were filed as active, the others as inactive; ? = inconclusive; · = not tested or not shown; [ ] = another dose, or the depositor's remark. Most compounds without a hit are left out; they make up all but 19% or so of the library. Calls follow the shape of the dose curve; as a rule, active = well fitted curve in the direction sought with a large enough effect; inconclusive = small, poorly fitted or top-dose-only effect, or another doubt; inactive = no such curve, though single readings can be large; an effect the other way counts as inactive or inconclusive. % is scaled to controls: 0 for no effect and ±100 for the full control effect; potency is read from the fitted curve at half-maximal effect.

SMILES	TDP1 cell CPT	TDP1 block	RORgamma inh	TDP1 cell noCPT	VP16 counter
CC(C)Cc1nc2oc3c(NCC4CCCO4)ncnc3c2c2c1CCC2 (centres undefined)	13µM*	-3%	-4%	18µM*	5%
COC(=O)c1ccc(NC(=O)CSc2nc3ncccc3[nH]2)cc1	-21%	7%	17%	21µM*	-4%
CC1(C)N=C(N)N=C(N)N1c1cccc(CC(=O)Nc2ccccc2)c1	9.2µM*	·	·	2.6µM*	·
CCOc1ccc(NC(=O)Cc2coc3ccc(C)cc23)cc1	16µM*	0%	·	21µM*	·
O=S(=O)(c1cc(Cl)ccc1Cl)N1CCCC1	-4%	-5%	35%	-21%	?
Cc1c(CC(=O)N2CCN(C(=O)C3COc4ccccc4O3)CC2)c(=O)oc2cc(O)cc(O)c12 (centres undefined)	3%	4%	-6%	-5%	-6%
Cn1ccnc1SCC(=O)Nc1cccc(C(F)(F)F)c1	-2%	7%	2%	0%	19%
CCCCN1C(=O)C(CC(=O)NC2CCCCC2)CC(C(=O)N2CCOCC2)=C1C (centres undefined)	-1%	·	·	8%	·
CCOc1ccc(NC(=O)c2nc(S(=O)(=O)Cc3ccc(C)cc3)ncc2Cl)cc1	0.79µM*	·	·	0.63µM*	·
CCCCc1ccc(NC(=O)Cn2nnc3sc4c(c3c2=O)CCC(C)C4)cc1 (centres undefined)	?	-1%	·	?	·
O=C(c1ccco1)N1CCC[C@@]2(CCN(c3cccc(-c4ccccc4)c3)C2)C1	?	·	27%	?	18%
CCCN1C2CCCC1CC(NC(=S)Nc1ccc(OC)cc1)C2 (centres undefined)	?	2%	-5%	29µM*	8%
Cc1ccc(C(=O)c2c3ccccc3[n+]([O-])n2CCC(N)=O)cc1	2%	·	21%	-9%	-2%
Cc1ccc(NC(=O)c2ccc(Br)o2)c([N+](=O)[O-])c1	-10%	·	·	-16%	·
Nc1cccc(N)c1	·	15%	-9%	·	-5%
CCOc1ccccc1CNC(=O)c1nc(-c2ccc(Cl)cc2)n2c1CCCCC2	23µM*	7%	·	?	·
COc1ccc2c(c1)C(CC(C)=O)N(c1ccc(-c3cnc(OC)nc3)cc1)C(c1ccsc1)=C2 (centres undefined)	-15%	·	·	?	·
CCOc1ccc(S(=O)(=O)N2CCCC(C(=O)N3CCOCC3)C2)cc1 (centres undefined)	0%	7%	20%	-25%	6%
Cc1ccc(C)c(NC(=O)c2nc(S(=O)(=O)Cc3ccc(F)cc3)ncc2Cl)c1	1.5µM*	7%	·	2.1µM*	·
O=C(NC(=S)Nc1ccc(N2CCCC2)cc1)c1ccc(F)cc1	-18%	6%	2.5µM*	-22%	5.6µM*
CC(=O)N1CCC(C(=O)N2c3ccccc3N=C(c3ccc(C(F)(F)F)cc3)C2C(=O)NC(C)C)CC1 (centres undefined)	-7%	·	·	-22%	·
CCOC(=O)N1CCN(c2ccc(C(=O)CC)cc2F)CC1	?	-2%	12%[10 µM]	?	-7%
O=C(CSC1=NCCN1)Nc1cccc(C(F)(F)F)c1	21µM*	11%	1%	?	-15%
C/C(=C(\CCO)SS/C(CCO)=C(\C)N(C=O)Cc1cnc(C)nc1N)N(C=O)Cc1cnc(C)nc1N	3%	·	·	-6%	·
NCCCN(Cc1ccc(Cl)c(Cl)c1)c1ccc(Br)cn1	3.5µM*	·	·	5µM*	·
SMILES	TDP1 cell CPT	TDP1 block	RORgamma inh	TDP1 cell noCPT	VP16 counter
CCOC(=O)c1cnc2cc(-c3ccc(Cl)cc3)nn2c1-c1ccccc1	?	·	·	13µM*	·
Cc1c(C(=O)OCCOc2ccccc2)[nH]c2c1C(=O)CC(c1ccccc1Cl)C2 (centres undefined)	1.5µM*	-4%[12.3 µM]	·	1.5µM*	·
Clc1ccccc1-c1nnc2sc(-c3ccc4c(c3)OCO4)nn12	16µM*	6%	-28%[0.365 µM]	?	·
COc1ccc(S(=O)(=O)NC(=O)C2(C)CCN2C(=O)CC2CCCCC2)cc1OC (centres undefined)	-1%	·	·	1%	·
O=C(CSCc1ccc(Cl)cc1)Nc1ccc(O)cc1C(=O)O	5%	·	-11%	-16%	5%
CCc1ccc(C2=Nn3c(nnc3-c3cccs3)SC2)cc1	?	4%	13%	21µM*	2%
C/C(=N\NC1=NCCN1)c1ccc(N)c([N+](=O)[O-])c1	-27%	·	?	?	?
CC1CCCN(CCCNC(=O)c2nn(C)c3c2CS(=O)(=O)c2ccccc2-3)C1 (centres undefined)	-2%	3%	-26%	-3%	-12%
Cc1ccc(-c2noc(CSc3nnc(C)n3-c3ccc(C)c(C)c3)n2)cc1	?	6%	·	?	·
O=C(COc1ccccc1F)NCC(c1ccc(F)cc1)N1CCOCC1 (centres undefined)	-19%	3%	·	-22%	·
COc1ccc(NC(=O)c2ccc(S(=O)(=O)N3CCCCC3)cc2)c(OC)c1	-20%	-8%	13%	2%	-1%
Cc1cccc(COC[C@H](Cc2ccccc2)N2CCN(C(=O)c3cccc(Cl)c3)CCC2=O)c1	?	3%	2%	?	-2%
O=C(Cn1nc(-c2ccccc2)c2ccccc2c1=O)Nc1ccc(F)cc1	-22%	1%	10%	?	4%
Cc1ccc(-c2ccc(CN3C(C(C)C)C(=O)N(Cc4cn(Cc5ccco5)nn4)CCS3(=O)=O)cc2)cc1 (centres undefined)	18µM*	·	·	18µM*	·
CCS(=O)(=O)c1ccc2oc(Nc3ccc(C(C)C)cc3)nc2c1	16µM*	-1%	24%	23µM*	2%
NNC(=S)NCc1cccnc1	?	5%	8.9µM*	?	?
S=c1[nH]nc(Cc2sc(-c3ccccc3)nc2-c2ccccc2)o1	8%	10%	11µM*	?	?
CCOC(=O)c1cn2ccc(C)cc2n1	?	-2%	-13%	?	8%
CCOc1ccc(-c2nnn(CC(=O)c3ccc4c(c3)OCCO4)n2)cc1	?	1%	?	16µM*	-13%
Cc1ccc(N2CCOCC2)c2c1C(=O)c1ccccc1C2=O	?	3%	-7%	16µM*	-18%
CCn1nc(C)cc1-c1nnc(Sc2ncc([N+](=O)[O-])s2)n1C	0.58µM*	·	5µM*	0.58µM*	4.5µM*
O=C(/C=C/c1ccco1)N1CCN(S(=O)(=O)c2ccccc2)CC1	-15%	10µM*	·	9%	·
CC(C)(C)OC(=O)N1CC=C2C(C#N)=C(N)C(C#N)(C#N)[C@H](c3cccnc3)[C@H]2C1	-27%	5%	?	?	11%
CC(=O)C1=C(C)NC(=O)NC1c1ccc(OC2CCCC2)cc1 (centres undefined)	-5%	4%	14%	-11%	-1%
